# Where “and” joins values, the source holds several entries; their conditions need not be identical. Identical values can stand only once. The panel holds about 83,000 compounds, 20% with a hit somewhere; the sample as a whole holds those more often.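 The test compound was applied at a single concentration to cells in 96-well plates for 48 hours, and percent growth was recorded.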 Calls of active or inactive are those of the source. Rule for the calls: active = growth percent below 10; inactive = the rest.
# Tests used:
# Assay in all cases: NCI-60 one-dose screen, 48 h (100 = growth as untreated, 0 = no growth, -100 = all killed)
# Conditions in all cases: 10 µM unless noted
# NCI-H23 lung = test system: NCI-H23 lung
# NCI-H226 lung = test system: NCI-H226 lung
# NCI-H322M lung = test system: NCI-H322M lung
# HOP-62 NSCLC = test system: HOP-62 NSCLC
# NCI-H460 lung = test system: NCI-H460 lung
# HOP-92 NSCLC = test system: HOP-92 NSCLC
# NCI-H522 lung = test system: NCI-H522 lung
# A549/ATCC NSCLC = test system: A549/ATCC NSCLC
# 786-0 renal = test system: 786-0 renal
# COLO 205 colon = test system: COLO 205 colon
# DU-145 prostate = test system: DU-145 prostate
# K-562 leukemia = test system: K-562 leukemia
# MALME-3M melanoma = test system: MALME-3M melanoma
# MDA-MB-231 breast = test system: MDA-MB-231 breast
# RXF 393 renal = test system: RXF 393 renal
# SF-268 CNS = test system: SF-268 CNS
# SF-295 CNS = test system: SF-295 CNS
# SF-539 CNS = test system: SF-539 CNS
# UACC-257 melanoma = test system: UACC-257 melanoma
# M14 melanoma = test system: M14 melanoma
SMILES,growth (NCI-H23 lung),growth (NCI-H226 lung),growth (NCI-H322M lung),growth (HOP-62 NSCLC),growth (NCI-H460 lung),growth (HOP-92 NSCLC),growth (NCI-H522 lung),growth (A549/ATCC NSCLC),growth (786-0 renal),growth (COLO 205 colon),growth (DU-145 prostate),growth (K-562 leukemia),growth (MALME-3M melanoma),growth (MDA-MB-231 breast),growth (RXF 393 renal),growth (SF-268 CNS),growth (SF-295 CNS),growth (SF-539 CNS),growth (UACC-257 melanoma),growth (M14 melanoma)
O=C(Nc1ccc([N+](=O)[O-])cc1Cl)c1cc(Cl)ccc1O,-37.1% (active) and -43.6% (active),-11.4% (active) and -4.59% (active),-0.032% (active) and -21.1% (active),4.95% (active) and 9.98% (active),0.171% (active) and -3.23% (active),-24.7% (active) and -11.7% (active),-34.6% (active) and -12.1% (active),2.95% (active) and 18.5% (inactive),-34.7% (active) and -36.2% (active),-65.9% (active) and -43.8% (active),3.92% (active) and 17.7% (inactive),3.36% (active) and 12.4% (inactive),-8.09% (active) and -27.3% (active),-43.3% (active) and -31.2% (active),-27.4% (active) and -21.6% (active),5.52% (active) and 16.4% (inactive),-56.8% (active) and -57.8% (active),-16.5% (active) and 4.67% (active),-34.2% (active) and 3.09% (active),-24.1% (active) and -34.4% (active)
CC[N+](CC)(CC(=O)Nc1c(C)cccc1C)Cc1ccccc1,85.4% (inactive) and 99.4% (inactive),87% (inactive) and 97.8% (inactive),110% (inactive) and 93.8% (inactive),85.2% (inactive) and 93.2% (inactive),100% (inactive) and 101% (inactive),112% (inactive) and 90.7% (inactive),92% (inactive),106% (inactive) and 98.5% (inactive),103% (inactive),103% (inactive),101% (inactive),94.7% (inactive),96.3% (inactive) and 89.9% (inactive),75.7% (inactive) and 97.2% (inactive),92.8% (inactive) and 106% (inactive),91.9% (inactive) and 104% (inactive),104% (inactive) and 101% (inactive),111% (inactive) and 102% (inactive),92.2% (inactive),95.3% (inactive) and 100% (inactive)
O=[N+]([O-])c1ccc(N/N=C\c2cc(Br)ccc2O)nc1,20.7% (inactive) and 14.2% (inactive),91.4% (inactive) and 55.4% (inactive),24.2% (inactive) and 8.6% (active),12.2% (inactive) and 34.9% (inactive),2.22% (active) and 0.392% (active),37.9% (inactive),6.57% (active) and 7.63% (active),21.4% (inactive),25.6% (inactive) and 35% (inactive),22.9% (inactive) and 43.4% (inactive),31.8% (inactive) and 24.4% (inactive),20.6% (inactive) and -3.71% (active),16.6% (inactive),11% (inactive) and 24.3% (inactive),44.2% (inactive) and 48.2% (inactive),22.3% (inactive) and 19.7% (inactive),6.95% (active) and 7.63% (active),8.15% (active) and 9.56% (active),9.18% (active) and -3.76% (active),2.25% (active) and 13.7% (inactive)
CCOC(=O)C(C(=O)OCC)C(c1ccccc1)N1CCN(c2ccccc2)CC1 (centres undefined),107% (inactive) and 114% (inactive),112% (inactive) and 96.9% (inactive),93.3% (inactive) and 107% (inactive),116% (inactive) and 105% (inactive),116% (inactive) and 109% (inactive),98.1% (inactive) and 86.6% (inactive),89.7% (inactive) and 88% (inactive),99.3% (inactive) and 83.2% (inactive),104% (inactive) and 102% (inactive),114% (inactive) and 124% (inactive),127% (inactive) and 109% (inactive),120% (inactive) and 93.5% (inactive),92.2% (inactive),109% (inactive) and 125% (inactive),102% (inactive) and 97.6% (inactive),110% (inactive) and 100% (inactive),108% (inactive) and 105% (inactive),111% (inactive) and 118% (inactive),98.6% (inactive) and 100% (inactive),102% (inactive) and 103% (inactive)
Cc1cccc(/C=C\C(=O)c2ccc(Cl)cc2)c1,93.9% (inactive) and 102% (inactive),112% (inactive) and 100% (inactive),103% (inactive) and 92.6% (inactive),109% (inactive) and 113% (inactive),110% (inactive) and 102% (inactive),82.3% (inactive),94.2% (inactive),88.8% (inactive) and 85.8% (inactive),82% (inactive) and 74.2% (inactive),121% (inactive) and 111% (inactive),114% (inactive) and 96.5% (inactive),77% (inactive) and 20.5% (inactive),92.5% (inactive),97.6% (inactive) and 116% (inactive),112% (inactive) and 97.8% (inactive),102% (inactive) and 92.5% (inactive),161% (inactive) and 93.9% (inactive),101% (inactive),105% (inactive) and 109% (inactive),94.3% (inactive) and 91.1% (inactive)
CN1CCN(Cc2occc(=O)c2O)CCN(C)CCN(Cc2occc(=O)c2O)CC1,94.6% (inactive) and 49.4% (inactive),94.7% (inactive) and 70.5% (inactive),105% (inactive) and 74.9% (inactive),97.1% (inactive) and 58.9% (inactive),105% (inactive) and 6.42% (active),83.8% (inactive) and 68.4% (inactive),104% (inactive) and 45.8% (inactive),93.2% (inactive) and 12.3% (inactive),93.3% (inactive) and 50% (inactive),102% (inactive) and 29.7% (inactive),124% (inactive) and 61.6% (inactive),101% (inactive) and 16.6% (inactive),106% (inactive) and 72% (inactive),106% (inactive) and 62.3% (inactive),96.6% (inactive) and 72.9% (inactive),113% (inactive) and 63.7% (inactive),102% (inactive) and 76.2% (inactive),93.7% (inactive) and 48% (inactive),61.6% (inactive),105% (inactive) and 52.9% (inactive)
CC(=O)Nc1ccc2cc3ccc(NC(C)=O)cc3nc2c1,74.2% (inactive) and 75% (inactive),71% (inactive) and 69.8% (inactive),64.3% (inactive) and 46.1% (inactive),70.9% (inactive) and 67% (inactive),93.6% (inactive) and 106% (inactive),60.6% (inactive),74.3% (inactive) and 77.7% (inactive),,63.9% (inactive) and 52.1% (inactive),93.7% (inactive) and 91.4% (inactive),64.5% (inactive) and 38.2% (inactive),66% (inactive) and 98.4% (inactive),134% (inactive) and 94.6% (inactive),65% (inactive) and 75.7% (inactive),82.7% (inactive) and 103% (inactive),64.2% (inactive) and 57% (inactive),71.9% (inactive) and 57.9% (inactive),96.4% (inactive) and 87.4% (inactive),111% (inactive) and 118% (inactive),88% (inactive) and 87.8% (inactive)

# Source: PubChem BioAssay (NCI)
